Many of the other results were omitted from the sample, so hits are more common in it than they were.
FECH block = inhibitors of human ferrochelatase | P22830 | purified FECH, Ni-mesoporphyrin absorbance 550 nm | calls only at 10 µM (by protocol) | actives 3.3% (n = 20,000) | AID 1671448;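 active means enzyme reaction rate more than 3 SD below the solvent-only control wells on the same plate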;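 further: lower slope than DMSO wells means FECH inhibition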
Target sequence (P22830 whole entry, looked up): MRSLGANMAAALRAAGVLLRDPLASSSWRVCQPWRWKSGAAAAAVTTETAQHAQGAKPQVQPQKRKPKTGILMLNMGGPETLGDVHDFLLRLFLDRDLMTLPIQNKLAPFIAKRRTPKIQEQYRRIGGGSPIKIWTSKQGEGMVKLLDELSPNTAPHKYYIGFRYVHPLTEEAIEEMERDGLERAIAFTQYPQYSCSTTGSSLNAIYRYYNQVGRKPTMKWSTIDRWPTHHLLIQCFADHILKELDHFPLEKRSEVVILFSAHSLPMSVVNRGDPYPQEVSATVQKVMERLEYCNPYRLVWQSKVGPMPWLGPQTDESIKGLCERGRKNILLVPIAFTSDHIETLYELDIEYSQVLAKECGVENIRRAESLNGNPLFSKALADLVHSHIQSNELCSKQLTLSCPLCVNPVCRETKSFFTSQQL
The depositor's hits bear a star; i = inactive; + = active, no number.

SMILES	FECH block
CCc1ccc(-c2c(-c3ccccc3)ncn2CCCO)nc1	i
Cc1ccc2cc(-c3noc(CCC(=O)N4CCCC(C)C4)n3)c(=O)[nH]c2c1 (stereo not drawn)	i
CCOc1ccc(NC(=O)NCCn2c(-c3ccncc3)nc3cccnc32)cc1	i
Cc1ccc(Cl)cc1NCc1cc(=O)n2[nH]c(-c3ccccc3C)nc2n1	+
COCCNC(=O)C1(C)Cn2c(cc3ccsc32)C(=O)N1Cc1ccccc1 (stereo not drawn)	i
COc1cccc(Cn2c(CNC(=O)c3cccc(OC)c3)nc3cccnc32)c1	i
O=C(c1ccc(O)cc1)N1CCC(N2CCSCC2)CC1	i
CCCc1cc(=O)n2[nH]c(CNc3ccc(F)cc3)nc2n1	+
CNc1ccnc(N2CCN(CCc3ccccc3)CC2)n1	i
CC(=O)Nc1cccc(-c2ncc(C(F)(F)F)cc2Cl)c1	i
CCOc1ccc(N(Cc2nc3nc(C)cc(C)n3n2)C(=O)c2ccccc2C)cc1	i
Cc1ccc(N(Cc2nc3nc(C)cc(C)n3n2)C(=O)c2cccc(C)c2)cc1	+
O=C(NCCc1csc(-c2cccnc2)n1)c1ccc2c(c1)CCCO2	i
CC(C)(CO)NC(=O)c1ccccc1NCC(=O)O	i
CC(C)c1ccc2c(c1)-c1ccccc1S(=O)(=O)N2CC(=O)NCCN1CCOCC1	i
Cn1c(CNS(=O)(=O)c2cccc(Cl)c2)nc2cccnc21	i
CCN1C(SCC(=O)Nc2ccc(Cl)cc2F)=NS(=O)(=O)c2ccccc21	+
COc1ccc(CC(=O)NCCn2c(-c3ccccc3)nc3cccnc32)c(Cl)c1	i
CCC(=O)Nc1ccccc1-c1nnc(SCC(=O)Nc2cccc(Cl)c2Cl)[nH]c1=O	i
COc1ccc(C)cc1NC(=O)Cn1ccnc1-c1nccn1C	i
CN(CCc1ccccc1)C1(C(=O)NCc2cnn(C)c2)Cc2ccccc2C1	i
CC[C@H]1CN(C(=O)c2cnc(N3CCN(C)CC3)nc2C)CC[C@@]1(C)O	i
Cc1cccnc1C(C)NCc1cn(-c2ccccc2)nc1-c1ccc(F)cc1 (stereo not drawn)	i
COc1ccc(-c2ccc3nc(CO)[nH]c3c2)cc1Cl	i
CCc1ccccc1NC(=O)CN1CCN(Cc2ccccc2C)S1(=O)=O	i
SMILES	FECH block
c1ccc(-c2ncn(CCc3cccs3)c2C2CCOC2)cc1 (stereo not drawn)	i
CCCn1cnc2nc(CSc3ccccc3NC(=O)c3ccco3)cc(=O)n21	+
NS(=O)(=O)c1ccc(CCNC(=O)CN2CCSc3ccccc32)cc1	i
COCCn1c(CNC(=O)c2ccc(OC)cc2OC)nc2cccnc21	i
CCc1ccccc1NCc1cc(=O)n2[nH]c(NCc3ccc(OC)cc3)nc2n1	i
CCS(=O)(=O)Nc1cnc(N2CCC(CCN3CCCCC3)CC2)c(C(=O)O)c1	i
COc1ccccc1CNC(=O)c1[nH]cnc1C(=O)NC1CCCc2ccccc21 (stereo not drawn)	+
Cc1cccc(C(=O)N(Cc2nc3nc(C)cc(C)n3n2)c2cccc(C)c2)c1	i
Cc1cc(NC(=O)c2ccc3c(c2)OCO3)n(-c2ncnc3c2cnn3-c2cccc(C)c2C)n1	i
CN(C)c1nc2ncnc(SCC(=O)Nc3ccc(F)cc3F)c2s1	i
Cc1cccc(OCC2CCCN(Cc3ncccc3C(=O)O)C2)c1 (stereo not drawn)	i
O=C(NC1CCCCC1)c1nc[nH]c1C(=O)N1CCCCC1	i
O=C(NCCN1CCCc2ccccc21)C1CCCN1c1nnc(N2CCCC2=O)s1 (stereo not drawn)	i
Cc1cccc(NC(=O)CC(=O)NC[C@@H]2CCCO2)c1C	i
Cc1ccc(Cn2c(=O)c3cnc(-c4ccc(Cl)cc4)nc3n(C)c2=O)cc1	i
CC(=O)NCCc1cn(-c2cccc(OC(C)C)c2)cn1	+
CC(C)(C)c1ccc(C(=O)Nc2cccc(N3CCCS3(=O)=O)c2)cc1	i
CN1CCCCC1CCC(=O)NC1(CN2CCOCC2)CCCCC1 (stereo not drawn)	i
O=C(c1ccc2oc(=O)n(Cc3ccccc3)c2c1)N1CCN(Cc2ccccc2)CC1	+
CCCc1c(C)nc2ncnn2c1Sc1ccc(NC(=O)c2ccccc2Cl)cc1	+
O=C(CN1CCC(c2ccccc2C(=O)O)C1)NCc1ccccn1 (stereo not drawn)	i
Cc1cccc(-c2nc3nc(CN4CCCC4)cc(=O)n3[nH]2)c1	i
CCc1cccc(C)c1NS(=O)(=O)c1cc(N2C(=O)CCS2(=O)=O)ccc1C	+
CN1CCN(C(=O)c2ccc3oc(=O)n(Cc4ccccc4)c3c2)CC1	i
O=C(CN1CCCN(Cc2ccc(Cl)cc2)S1(=O)=O)Nc1ccc(F)c(Cl)c1	i
SMILES	FECH block
CCCc1c(C)nc2ncnn2c1Sc1ccccc1NC(=O)c1cccc(Cl)c1	i
CC(Cc1ccsc1)Nc1ncnc2sccc12 (stereo not drawn)	i
Cc1ccc(CN2CC(=O)N(Cc3ccccc3)c3ccccc3S2(=O)=O)cc1	i
c1cc(-c2ccc3cc[nH]c3c2)c2ccncc2c1	i
Cc1cc(C)n2nc(CN(C(=O)c3ccccc3C)c3ccccc3)nc2n1	i
CN(Cc1cc(-c2ccncc2)no1)Cc1ccnc2ccccc12	i
CCOc1ccccc1CN(C(=O)c1cn(CC)c2nc(C)ccc2c1=O)C1CC1	i
COc1ccc(C)cc1Nc1c(-c2ccc3c(c2)CCCC3)c(=O)c1=O	i
CCc1ccc(NS(=O)(=O)c2ccc3c(c2)C(=O)NC3)cc1	i
CCOc1ccccc1NCc1cc(=O)n2[nH]c(NCc3ccccc3Cl)nc2n1	+
CCCc1c(C)nc2ncnn2c1Sc1ccccc1NC(=O)c1ccc(C(C)(C)C)cc1	+
Cc1ccc(N2C(=O)CCS2(=O)=O)cc1S(=O)(=O)N1CCN(c2ccc(F)cc2)CC1	+
O=C(NC1CC1)c1nc[nH]c1C(=O)NCC1CCCCC1	i
Cc1ccsc1CN(CC(C)C)C(=O)C1CCN(Cc2cccn2C)CC1	i
Cc1cc(Sc2ccc(NC(=O)Nc3cccc(Cl)c3)cc2)n2ncnc2n1	i
CCOC(=O)c1c(NC(=O)c2cccs2)sc2c1CCN(C(C)C)C2	i
Cc1cccc(Nc2nc(N3CCCCC3)nc3c2cnn3-c2ccccc2)c1	i
COc1ccc(CC(=O)Nc2ccc(Nc3nc(C)cc(Nc4ccc(OC)cc4)n3)cc2)cc1	i
CCc1c(C)nc2ncnn2c1Sc1ccccc1NC(=O)c1ccc(OC)cc1	i
CN1CCN(Cc2cc(=O)n3[nH]c(-c4ccc(C(C)(C)C)cc4)nc3n2)CC1	i
Cc1cccc(OCC(=O)Nc2cc(C)ccc2OCc2cc(=O)n3oc(C)cc3n2)c1	i

Screening results as filed in PubChem.
